Compound activity as filed in PubChem.
The sample as a whole holds a higher share of hits than the screen did.
FECH inh = inhibitors of human ferrochelatase. P22830. purified FECH, Ni-mesoporphyrin absorbance 550 nm. calls only at 10 µM (by protocol). 20,000 tested, 3.3% active;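 active = enzyme reaction rate more than 3 SD below the solvent-only control wells on the same plate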;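 note: lower slope than DMSO wells means FECH inhibition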
Target sequence (P22830 whole entry, looked up): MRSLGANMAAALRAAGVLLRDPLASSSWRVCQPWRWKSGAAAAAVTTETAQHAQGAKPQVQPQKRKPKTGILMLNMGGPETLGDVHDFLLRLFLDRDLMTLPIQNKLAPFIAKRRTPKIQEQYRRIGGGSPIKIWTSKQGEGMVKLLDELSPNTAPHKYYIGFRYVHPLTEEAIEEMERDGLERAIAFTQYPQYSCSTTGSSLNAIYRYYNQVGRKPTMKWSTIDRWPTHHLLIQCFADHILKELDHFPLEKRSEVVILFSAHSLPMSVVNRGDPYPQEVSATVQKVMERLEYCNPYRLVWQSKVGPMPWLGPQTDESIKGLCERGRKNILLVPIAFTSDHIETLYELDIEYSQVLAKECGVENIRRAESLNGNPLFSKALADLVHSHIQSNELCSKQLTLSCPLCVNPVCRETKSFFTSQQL
An asterisk follows results filed as active; i = inactive; + = active, no number.

SMILES	FECH inh
CCOC(=O)CNS(=O)(=O)c1cc(N2C(=O)CCS2(=O)=O)ccc1C	+
CC(NC(=O)c1ccco1)C(=O)N1CCC(c2nc(-c3ccc(F)cc3)no2)CC1 (stereo unspecified)	i
CC(C)CCNC(=O)NCCc1nc2cccnc2n1C1CCCCC1	i
Cc1ccc(NC(=O)CN2C(=O)c3cccnc3Sc3ccccc32)cc1F	+
CCOC(=O)c1ccccc1NC(=O)CN1CCN(Cc2ccccc2C)S1(=O)=O	i
NC(=O)c1cc2c(nc1N1C[C@H]3OC(=O)N(C4CCCC4)[C@H]3C1)CCC2	i
CNC(=O)c1ccc(Cn2c(=O)c3cc(OC)c(OC)cc3n(CC(=O)NCCCOC)c2=O)cc1	+
Cc1ccc(NC(=O)CN2CCN(Cc3ccccc3C)S2(=O)=O)cc1C	i
Cc1ccc(C2=CC(c3ccc(F)cc3)n3nc(NC(=O)c4ccc(Cl)cc4)nc3N2)cc1 (stereo unspecified)	i
CCc1ccc2c(c1)-c1ccccc1S(=O)(=O)N2CC(=O)NCc1ccccn1	+
CC(C)CC(=O)Nc1nc2n(n1)C(c1c(F)cccc1Cl)C=C(c1ccccc1)N2 (stereo unspecified)	+
CCCSc1ncc(CN2CCCC(O)(CN(C)C)CC2)cn1 (stereo unspecified)	i
COc1ccc(NC(=O)COc2cc(C)nc(-c3ccc(C)cc3)n2)cc1OC	i
O=C(Nc1nc2n(n1)C(c1ccc(Cl)cc1)C=C(c1ccccc1)N2)c1ccccc1 (stereo unspecified)	i
O=C(Nc1nc2n(n1)C(c1ccccc1)C=C(c1ccc(Cl)cc1)N2)c1ccccc1 (stereo unspecified)	i
CNS(=O)(=O)c1ccc(CCc2nc(C)nn2-c2ccc(F)cc2)cc1	i
O=C(Nc1nc2n(n1)C(c1ccccc1)C=C(c1ccc(Cl)cc1)N2)c1ccc(Cl)cc1 (stereo unspecified)	i
Cc1cccc(OCC(=O)Nc2cc(N3CCCS3(=O)=O)ccc2C)c1	+
Cc1ccc(OCC(=O)Nc2cc(C)nn2-c2ncnc3c2cnn3-c2ccc(Cl)cc2)cc1	i
CCC(=O)Nc1ccccc1-c1nnc(SCC(=O)Nc2ccc(Cl)c(Cl)c2)[nH]c1=O	i
Cc1ccc(N2C(=O)CCS2(=O)=O)cc1S(=O)(=O)N1CCC(C(N)=O)CC1	i
COc1ccc(C(=O)C2CCCN(c3cc(C(C)C)ncn3)C2)cc1F (stereo unspecified)	i
Cc1nc(S(=O)(=O)N2CCCCC2c2cccc(F)c2)cn1C (stereo unspecified)	i
COc1ccc(S(=O)(=O)Nc2cnc(N3CCC(N4CCCCC4)CC3)c(C(=O)O)c2)cc1	i
COc1cccc(Cn2c(CNC(=O)c3cccc(OC)c3)nc3cccnc32)c1	i
SMILES	FECH inh
Cn1cc(CN(Cc2cc3cc4c(cc3[nH]c2=O)OCO4)C2CC2)cn1	i
CCOC(=O)c1ccc(NC(=O)CN2CCCN(Cc3ccc(Cl)cc3)S2(=O)=O)cc1	i
COc1ccc(N2C(=O)CCS2(=O)=O)cc1S(=O)(=O)Nc1ccc(F)cc1	i
COc1ccc(CNc2nc3nc(CN4CCC(C)CC4)cc(=O)n3[nH]2)cc1	i
Cc1cccc2c(CCNC3CC(C)(C)NC(C)(C)C3)c[nH]c12	i
Cc1ccc(C)c(S(=O)(=O)NCc2nc3cccnc3n2Cc2ccc(F)cc2)c1	i
CCc1cccc(CC)c1NS(=O)(=O)c1cc(N2C(=O)CCS2(=O)=O)ccc1OC	i
NS(=O)(=O)c1ccc(CCNC(=O)CCN2C(=O)c3cccnc3Sc3ccccc32)cc1	+
CC1CCN(C(=O)c2[nH]cnc2C(=O)NCc2ccccc2)CC1	i
Cc1ccc(C(=O)NCCn2c(-c3ccncc3)nc3cccnc32)cc1F	i
c1ccc(Cc2nc(CCc3cccs3)n[nH]2)cc1	i
CCOC(=O)c1c(NC(=O)C2CC2)sc2c1CCN(Cc1ccccc1)C2	i
COc1ccc(-c2nc(CO)cs2)cc1C	i
Cc1ncc(CO)c2cc(C3=NS(=O)(=O)c4ccccc4N3)c(=O)oc12	+
CCOC(=O)c1ccccc1NC(=O)CN1CCN(Cc2ccc(F)cc2Cl)S1(=O)=O	+
COc1cccc(NCc2cc(=O)n3[nH]c(NCc4ccccc4Cl)nc3n2)c1	+
Cc1ccc(CN(CCN(C)C)C(=O)c2ccc[nH]c2=O)s1	i
Cc1ccc(NCc2cc(=O)n3[nH]c(-c4ccc(C(C)(C)C)cc4)nc3n2)c(C)c1	+
Cc1nc(CN2CCN(c3nc(C(C)(C)C)nc4c3cnn4C)CC2)no1	i
Cc1ccc(N2C(=O)CCS2(=O)=O)cc1S(=O)(=O)N1CCN(c2ccccc2)CC1	i
C=CCOc1cccc(NC(=O)CN2c3ccc(Br)cc3-c3ccccc3S2(=O)=O)c1	i
Cc1ccccc1N1C(=O)N(Cc2ccc(C(C)(C)C)cc2)c2ccccc2S1(=O)=O	i
COc1ccc(N2CCN(CCCNC(=O)c3cccn3-c3nnc(N4CCCCC4)s3)CC2)cc1	i
CCCOCCN1CCN(c2ncnc3[nH]ccc23)CC1	i
CCOCCCNC(=O)C1CCCN(c2ccc(-c3cccc(C)c3)nn2)C1 (stereo unspecified)	i
SMILES	FECH inh
Cc1ccc(-n2c(CN3CCN(S(=O)(=O)c4ccc(F)cc4)CC3)nc3cccnc32)cc1	i
COc1ccc(CNc2nc3nc(CNc4ccc(Cl)cc4)cc(=O)n3[nH]2)cc1	i
Cc1ccc(-c2noc(C3CCN(C(=O)CNC(=O)Cc4ccccc4)CC3)n2)cc1	i
CNC(=O)c1ccc(Cn2c(=O)c3cc(OC)c(OC)cc3n(CC(=O)N3CCC(C)CC3)c2=O)cc1	+
CCCc1c(C)nc2ncnn2c1Sc1ccc(NS(=O)(=O)c2ccc(CC)cc2)cc1	i
COc1ccc(NC(=O)CN2CCCN(Cc3ccc(C)cc3)S2(=O)=O)cc1	i
CN1Cc2cccc(C(=O)Nc3ccc(N4CCOCC4)cc3)c2C1=O	i
Cc1ccnc(CC(C)N(C)C(=O)c2cccc(=O)[nH]2)c1 (stereo unspecified)	i
CC(C)CCNC(=O)c1[nH]cnc1C(=O)NC1CCCCC1	i
NC1(C(=O)NCC2CCN(Cc3nc4ccccc4[nH]3)CC2)CC1	i
CCC(CO)N(Cc1ccco1)C(=O)Cc1ccc(F)cc1C (stereo unspecified)	i
Cc1ccccc1-c1cccc(C(=O)N2CC3(CCNCC3)CC2C(=O)O)c1 (stereo unspecified)	i
CCN(CCCNC(=O)C1CCCN1c1nnc(N2CCCC2=O)s1)Cc1ccccc1 (stereo unspecified)	i
CC(C)C/C=C(\CN1CCC2(CC1)CNC(=O)C2)c1ccccc1	i
Cc1cc(=O)n2[nH]c(NCc3ccc(C(=O)NCc4ccc(F)cc4)cc3)nc2n1	i
COC(=O)c1ccc(OC)c(CN2CCN(Cc3ccc(F)cc3Cl)S2(=O)=O)c1	i
CCCc1cc(=O)n2[nH]c(CNc3ccc(C)cc3)nc2n1	+
CCc1cc(Sc2ccc(NC(=O)Nc3ccccc3F)cc2)n2ncnc2n1	i
CNc1nc(Nc2ccc(OC)cc2)c2cnn(-c3ccccc3)c2n1	i
O=C(CN1CCN(Cc2ccc(Cl)cc2)S1(=O)=O)Nc1cccc(Cl)c1	i
Cc1cc(C)n(CC(=O)N2CCOC(c3ccc(Cl)cc3)C2)c(=O)n1 (stereo unspecified)	i
Cc1ccc2c(c1)CCCN2C(=O)CN1CCCC1c1nonc1C (stereo unspecified)	i
Cc1nc(CC(=O)N(C)Cc2cnn(-c3ccccc3C)c2)cs1	i
Cc1cccc(CN2CCN(CC(=O)Nc3cc(C)ccc3C)S2(=O)=O)c1	+
Cc1cc(=O)c(C(=O)N2CCOC(c3ccc(Cl)c(Cl)c3)C2)c(C)[nH]1 (stereo unspecified)	i
COc1cccc(-c2cc(N3CCN(C(=O)Nc4ccccc4Br)CC3)ncn2)c1	i
